# Data: PubChem BioAssay AID602449 (Sanford-Burnham Center for Chemical Genomics, 2012)
# Out of some 360,000 compounds screened, about 5,000 (1.4%) were called active.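 The calls were made as follows: active = inhibition of 50% or more, scaled per plate between neutral and stimulator controls; inactive = the rest.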 The entries come from a sample that favours actives as a whole.
# Assay: mitochondrial permeability transition pore inhibitors, primary screen, biochemical, isolated mouse mitochondria, absorbance (AID 602449);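 also: 0% = DMSO wells given calcium and 100% = 1 mM EGTA wells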
# Settings: Ca2+ swelling absorbance, 30 min, at 10 µM, hits give high values
row,Compound,inhibition
1,Cc1cc(Cl)ccc1NC(=S)NCCCN1CCCC1=O,0.5% (inactive)
2,COc1ccc(S(=O)(=O)NCCCCOc2ccc(Cl)cc2)cc1,98.5% (active)
3,O=C(CN1CCCCCC1)Nc1ccc(S(=O)(=O)N2CCCCC2)cc1,0.7% (inactive)
4,Cc1cccc(NC(=S)Nc2ccc(Cl)c(Cl)c2)c1,101% (active)
5,CC(C)N1C(=S)SC(C)(C)C1n1oc(=O)n(-c2ccc(Cl)c(Cl)c2)c1=O (centres undefined),92.3% (active)
6,CCCNC(=O)c1ccccc1NC(=O)CSCc1ccc(OC)cc1,0% (inactive)
7,Nc1nnc(SCC(=O)Nc2ccc3nc(SCC(=O)Nc4ccccc4)sc3c2)s1,95.5% (active)
8,CCCCCN(C(=O)NC(=O)Nc1ccccc1C)S(C)(=O)=O,7.5% (inactive)
9,Cc1cc2cc3n(c2nn1)N=C(Cl)CC3,0.9% (inactive)
10,CCc1nc2ccc(C(=O)NCCNC(C)=O)cn2c1N(CC)Cc1cccc(Br)c1,-0.2% (inactive)
11,O=C(Nc1ccc(Cl)cc1)Nc1ccc(Oc2cccnc2)nc1,82.5% (active)
12,CN(C)Cc1ccc(F)cc1Sc1cc(Cl)ccc1Cl,59% (active)
13,COC(=O)c1scc(C)c1NC(=O)CSc1ccc(Cl)cc1,3.3% (inactive)
14,N#Cc1nc(N)nc(N(c2ccccc2)c2ccccc2)n1,0% (inactive)
15,COc1ccc(CCN=C2SCC(=O)N2C)cc1OC,-1.1% (inactive)
16,O=C(Nc1ccc(F)cc1)C1CCN(C(=O)c2ccc([N+](=O)[O-])cc2)CC1,0.6% (inactive)
17,CC(Nc1ccccc1)c1cccnc1 (centres undefined),-1.4% (inactive)
18,Cc1ccc(-n2c(C)cc(C(=O)CSc3nnc4ccccn34)c2C)cc1,5% (inactive)
19,CCOC(=O)c1c(NC(=O)CNC2CCCc3ccccc32)sc(C(N)=O)c1C (centres undefined),0.8% (inactive)
20,Cc1ccc(C(=O)OCC(=O)NC2CCCCCCC2)cc1C,-1.2% (inactive)

row,Compound,inhibition
1,C=CCSc1nsc(NC(=O)Nc2cccc(C(C)=O)c2)n1,97.4% (active)
2,COc1ncnc2c1N=C1CC(C)(C)CC(N)=C1S2,0.5% (inactive)
3,Cc1ccoc1C(=O)Nc1cccc(Oc2ccccc2)c1,-0.1% (inactive)
4,S=C(NCc1ccc(Cl)cc1)NC1CCCCC1,67.6% (active)
5,COc1ccc(C(C)NC(=O)C2CCCC2)cc1 (centres undefined),0.1% (inactive)
6,COc1cccc(/C=C(/CC(=O)Nc2ccc(N3CCOCC3)cc2)c2nc3ccccc3s2)c1,-0.3% (inactive)
7,O=C(CN(c1cccc(Cl)c1)S(=O)(=O)c1ccccc1)NN=C1CCCC1,0.3% (inactive)
8,CN(Cc1ccc(F)cc1Cl)S(=O)(=O)c1cccs1,-2.3% (inactive)
9,COC(=O)C1=CN(c2c(C)cc(C)cc2C)C(N)=C(C#N)C1c1cccc(F)c1 (centres undefined),1.1% (inactive)
10,O=C(NC1C2CC3CC(C2)CC1C3)c1ccc(N2CCNCC2)c([N+](=O)[O-])c1 (centres undefined),-2.4% (inactive)
11,FC(F)Oc1ccccc1NC(=S)Nc1cccc(Cl)c1Cl,50.2% (active)
12,CCC1CCCCN1C(=S)NC(=O)c1ccco1 (centres undefined),-3.3% (inactive)
13,OC(c1ccccc1)(c1ccccc1)C1CCN(CCCOc2ccccc2)CC1,4.5% (inactive)
14,Cc1nc2c(-c3ccccc3)c(C)[nH]n2c(=O)c1Cl,-1% (inactive)
15,O=C(CCCN1C(=O)C2C3C=CC(C3)C2C1=O)N1CCN(c2ccccc2)CC1 (centres undefined),-1.6% (inactive)
16,CCc1nn(CC(=O)N2CCN(CC)CC2)c(=O)c2cccn12,-0.4% (inactive)
17,COc1cccc(NC(=O)COc2cc(C)cc3oc(=O)cc(C)c23)c1,0.4% (inactive)
18,Cc1cccc(NS(=O)(=O)c2ccc(C(=O)NCC(C)(C)N3CCOCC3)cc2)c1C,1.5% (inactive)
19,CN1CCN(CCCCOc2cccc3ccccc23)CC1,-0.6% (inactive)
20,Cc1ccc(NC(=O)CN(C)CC(=O)Nc2cccc(F)c2)cc1[N+](=O)[O-],97.2% (active)

row,Compound,inhibition
1,CC(NC(=O)CN1CCN(Cc2ccc(Cl)cc2)C1=O)c1ccc2c(c1)OCCO2 (centres undefined),-2.1% (inactive)
2,CCCNC(=O)C1(C)CCN1C(=O)C1(c2ccccc2)CC1 (centres undefined),-0.6% (inactive)
3,S=C(Nc1cccc(Cl)c1)Nc1ccc2cn[nH]c2c1,55% (active)
4,COc1ccccc1Oc1ccc(S(=O)(=O)Nc2cccnc2)cc1,82.5% (active)
5,Cc1csc(NC(=O)CSc2nnc(-c3cccnc3)o2)n1,-0.1% (inactive)
6,COc1ccc(NC(=O)c2cc3nc(-c4ccccc4)cc(C)n3n2)cc1OC,2.1% (inactive)
7,Brc1ccc(Nc2c3c(nc4ncnn24)CCC3)cc1,-4.1% (inactive)
8,O=C(c1ccc(N2CCOCC2)c([N+](=O)[O-])c1)N1CCN(c2ccccc2F)CC1,0% (inactive)
9,CSCCC(NC(=O)COc1ccccc1)C(=O)OCC(=O)c1cc2ccccc2o1 (centres undefined),0% (inactive)
10,COc1cc2c3c(c1)/C(=C1/SC(=S)NC1=O)C(=O)N3C(C)(C)C=C2C,91.4% (active)
11,CCCN(Cc1cc2cccc(C)c2[nH]c1=O)S(C)(=O)=O,-1.3% (inactive)
12,COC(=O)c1ccc2c(c1)S(=O)(=O)NC(=NCCCN1CCOCC1)S2,0.8% (inactive)
13,O=C(CN1CCN(C(=S)NC2CCCC2)CC1)Nc1ccc(Oc2ccccc2)cc1,5.8% (inactive)
14,O=C1NC[C@H](CCCCN2C[C@H](Cc3ccccc3)N(Cc3ccccc3)C(=O)C2=O)N(CCc2ccc(O)cc2)C1=O,-0.9% (inactive)
15,O=S(=O)(Nc1ccccc1N1CCOCC1)c1ccc(Cl)s1,-0.7% (inactive)
16,O=C(CCC(=O)N1CCN(S(=O)(=O)c2ccc(Cl)cc2)CC1)NCc1cccc(C(F)(F)F)c1,-2.6% (inactive)
17,O=C(NC1(C(F)(F)F)NC(=O)N(Cc2cccnc2)C1=O)c1ccccc1Cl (centres undefined),1% (inactive)
18,CCOc1ccc(S(=O)(=O)N2CCC(C(=O)NCc3ccccn3)CC2)cc1Cl,-0.8% (inactive)
19,Cc1ccc(S(=O)(=O)N(C)C)cc1NC(=O)COC(=O)/C=C/c1cccs1,-1.3% (inactive)
